According to PubChem BioAssay (Tox21):
A number with no mark means an inactive call. Inconclusive results are not listed. Entries that show only a call come without a potency. Activity calls are given as the source filed them. Unless noted, calls come from the whole dose curve; as a rule, active = well fitted curve in the direction sought with a large enough effect in the repeat runs; inconclusive = weak or mixed curves; inactive = no such curve, though single readings can be large; an effect the other way counts as inactive or inconclusive.

Tests used:
[1] = A CellTox Green Cytotoxicity Assay to monitor cytotoxicity in HepG2 cells - 8 hour (AID 1224890); note: nearly all actives have a fitted effect of over 45% in size
How it was run: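 HepG2, 600 cells/well premixed w/ CellTox Green; 5 h settle, 37 C/5% CO2; pintool cpd add (DMSO); 37 C, 40 h; fluorescence read at 0, 8, 16, 24, 32, 40 h.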

[2] = qHTS assay to identify small molecule antagonists of the estrogen receptor alpha (ER-alpha) signaling pathway using the BG1 cell line in the presence of 0.1 nM 17-beta-estradiol - cell viability counter screen (AID 1259241); note: nearly all actives have a fitted effect of over 40% in size; note: potency is the fitted concentration of half-maximal effect
How it was run: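 VM7Luc4E2 cells (endogenous ER-alpha, 4×ERE-luciferase), hormone-starved 5 days in charcoal-stripped FBS, were treated with compounds plus 0.1 nM 17beta-estradiol for 22 hr at 37C; viability read in same wells as CellTiter-Fluor live-cell protease fluorescence.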

[3] = molecular target: Estrogen receptor (Homo sapiens) (UniProt P03372); test: qHTS assay to identify small molecule antagonists of the estrogen receptor alpha (ER-alpha) signaling pathway using the BG1 cell line in the presence of 0.1 nM 17-beta-estradiol (AID 1259244); note: nearly all actives have a fitted effect of over 50% in size; note: potency is the fitted concentration of half-maximal effect
Chain of Estrogen receptor (Homo sapiens) (P03372 whole entry, looked up): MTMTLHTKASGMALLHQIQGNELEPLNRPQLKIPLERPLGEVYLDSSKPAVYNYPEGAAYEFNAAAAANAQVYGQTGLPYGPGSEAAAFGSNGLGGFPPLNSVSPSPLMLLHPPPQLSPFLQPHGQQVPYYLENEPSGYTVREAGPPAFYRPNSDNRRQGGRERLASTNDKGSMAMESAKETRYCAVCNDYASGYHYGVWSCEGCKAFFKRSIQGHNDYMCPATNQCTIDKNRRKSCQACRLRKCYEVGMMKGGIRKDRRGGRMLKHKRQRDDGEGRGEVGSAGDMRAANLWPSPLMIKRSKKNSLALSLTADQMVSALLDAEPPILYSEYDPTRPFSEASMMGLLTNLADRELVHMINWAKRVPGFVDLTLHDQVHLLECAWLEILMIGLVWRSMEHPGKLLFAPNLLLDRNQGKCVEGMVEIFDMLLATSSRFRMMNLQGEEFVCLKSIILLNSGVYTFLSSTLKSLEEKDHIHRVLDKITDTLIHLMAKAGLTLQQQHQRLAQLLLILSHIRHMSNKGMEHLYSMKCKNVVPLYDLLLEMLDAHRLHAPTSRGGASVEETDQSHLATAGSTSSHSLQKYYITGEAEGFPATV
How it was run: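 Luminescence after ONE-Glo (30 min, room temperature) measured ERE-luciferase activity in VM7Luc4E2 cells treated 22 h with compound and 0.1 nM final 17beta-estradiol as stimulator.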

[4] = qHTS assay to identify small molecule HDAC inhibitors (AID 1259364);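 note: wild-type HCT-116 cells with endogenous class I/II HDAC activity; top concentration of the series differs between compounds; nearly all actives have a fitted effect of over 45% in size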
How it was run: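 HCT-116 (wild type), 1,500 cells/well, overnight; compound 2 hr 37C 5% CO2; HDAC-Glo I/II reagent 30 min RT; luminescence readout.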

[5] = qHTS assay to identify small molecule agonists of the sonic hedgehog signaling (Shh) pathway - cell viability counter screen (AID 1259366); note: nearly all actives have a fitted effect of over 50% in size; note: potency is the fitted concentration of half-maximal effect
How it was run: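 NIH/3T3-derived 3T3 Gli1-Luc cells (stable Gli1-responsive firefly luciferase reporter) were seeded, rested 4 hr at 37 C/5% CO2, then exposed to compounds in DMSO for 24 hr; viability was read by CellTiter-Fluor fluorescence in the same wells.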

[6] = qHTS assay to identify small molecule antagonists of the sonic hedgehog signaling (Shh) pathway - cell viability counter screen (AID 1259367); note: nearly all actives have a fitted effect of over 55% in size; note: potency is the fitted concentration of half-maximal effect
How it was run: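 Tox21 library chemicals were tested on a Gli1-Luc NIH/3T3 clone (2,000 cells/well) stimulated by conditioned medium; viability was quantified as fluorescence from CellTiter-Fluor reagent added at 23 hr.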

[7] = qHTS assay to identify small molecule agonists of the sonic hedgehog signaling (Shh) pathway (AID 1259368; calls by dose curve; note: series mostly up to about 92 µM; nearly all actives have a fitted effect of over 15% in size)
How it was run: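 Read-out: firefly luciferase luminescence from a Gli1 response element reporter stably integrated in NIH/3T3-derived 3T3Gli1-Luc cells, measured 30 min at room temperature after reagent addition. Compound exposure lasted 24 hr at 37 C, 5% CO2.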

[8] = qHTS assay to identify small molecule antagonists of the sonic hedgehog signaling (Shh) pathway (AID 1259369; calls by dose curve; note: nearly all actives have a fitted effect of over 45% in size)
How it was run: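 Luminescence readout: firefly Luc under Gli1 response element in 3T3Gli1-Luc cells (NIH/3T3 clone). Antagonist mode, stimulation by conditioned medium; compound exposure 24hr at 37 C, 5% CO2.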

[9] = qHTS assay to identify small molecule agonists of the androgen receptor (AR) signaling pathway in the presence of an antagonist - cell viability counter screen (AID 1259379); note: nearly all actives have a fitted effect of over 25% in size; note: potency is the fitted concentration of half-maximal effect;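 for activity change, negative = cytotoxicity: MDA-kb2 human breast cancer cells carrying an MMTV luciferase reporter; series mostly up to about 92 µM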
How it was run: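 Viability counter screen: CellTiter-Fluor fluorescence, measured in the same wells as the luciferase read-out. MDA-kb2 cells, 3,000/well, with nilutamide at 3.0uM final and compounds at 15 concentrations, 16 hr at 37C, 0% CO2.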

[10] = molecular target: Androgen receptor (Homo sapiens) (UniProt P10275); test: qHTS assay to identify small molecule agonists of the androgen receptor (AR) signaling pathway in the presence of an antagonist (AID 1259381; calls by dose curve; note: nearly all actives have a fitted effect of over 15% in size)
Chain of Androgen receptor (Homo sapiens) (P10275 whole entry, looked up): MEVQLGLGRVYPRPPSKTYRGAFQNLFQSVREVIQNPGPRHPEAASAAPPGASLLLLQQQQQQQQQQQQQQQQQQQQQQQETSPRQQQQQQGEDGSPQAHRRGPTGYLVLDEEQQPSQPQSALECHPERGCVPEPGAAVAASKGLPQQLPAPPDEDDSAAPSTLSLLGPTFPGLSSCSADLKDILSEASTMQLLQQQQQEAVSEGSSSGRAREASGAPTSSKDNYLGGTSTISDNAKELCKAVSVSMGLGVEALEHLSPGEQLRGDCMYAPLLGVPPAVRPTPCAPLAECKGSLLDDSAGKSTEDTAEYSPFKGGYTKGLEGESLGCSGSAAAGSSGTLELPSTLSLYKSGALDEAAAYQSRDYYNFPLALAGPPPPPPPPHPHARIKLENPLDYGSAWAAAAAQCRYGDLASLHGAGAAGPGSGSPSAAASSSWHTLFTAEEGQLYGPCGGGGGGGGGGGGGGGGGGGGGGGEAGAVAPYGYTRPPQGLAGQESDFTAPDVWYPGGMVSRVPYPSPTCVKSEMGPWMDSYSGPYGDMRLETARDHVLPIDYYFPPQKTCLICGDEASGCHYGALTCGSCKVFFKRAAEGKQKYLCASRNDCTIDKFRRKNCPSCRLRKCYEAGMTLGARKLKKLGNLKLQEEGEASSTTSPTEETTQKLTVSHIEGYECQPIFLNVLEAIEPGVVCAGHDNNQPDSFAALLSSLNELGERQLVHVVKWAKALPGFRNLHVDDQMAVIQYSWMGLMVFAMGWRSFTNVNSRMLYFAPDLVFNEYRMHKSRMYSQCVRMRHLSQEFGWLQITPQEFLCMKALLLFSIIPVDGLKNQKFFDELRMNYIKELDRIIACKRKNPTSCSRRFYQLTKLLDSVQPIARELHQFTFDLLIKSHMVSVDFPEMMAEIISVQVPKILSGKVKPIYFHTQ
How it was run: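 Luciferase read-out (ONE-Glo, 30min room temperature) in MDA-kb2 MMTV-reporter cells; agonist mode run in presence of AR antagonist nilutamide, 3.0uM final. Compounds tested as 15-point series, 16hr exposure at 37C, 0% CO2.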

[11] = qHTS assay to identify small molecule antagonists of the estrogen receptor beta (ER-beta) signaling pathway - cell viability counter screen (AID 1259382); note: series mostly up to about 92 µM; nearly all actives have a fitted effect of over 55% in size
How it was run: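 Luminescent ATP read-out (CellTiter-Glo, 30 min, RT) taken in the same wells as the bla reporter assay. HEK293T ER-beta-UAS-bla cells in 2% charcoal-stripped FBS were exposed to compounds with 1nM E2 for 16 hr at 37C.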

[12] = molecular target: Estrogen receptor (Homo sapiens) (UniProt P03372); test: qHTS assay to identify small molecule agonists of the estrogen receptor alpha (ER-alpha) signaling pathway in the presence of an antagonist (AID 1259383; calls by dose curve; note: top concentration of the series differs between compounds; nearly all actives have a fitted effect of over 15% in size)
How it was run: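 Luciferase luminescence (ONE-Glo, 30min at room temperature) measured in VM7Luc4E2 cells after 22hr compound exposure at 15 concentrations, with 10.0nM ICI-182,780 final present; cells express endogenous ER-alpha and carry four EREs upstream of luciferase.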

[13] = qHTS assay to identify small molecule agonists or antagonists of the thyroid stimulating hormone receptor (TSHR) signaling pathway - wild type cell line counter screen (AID 1259384; calls by dose curve)
How it was run: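 Wild-type Hek293 cells, 800/well, 18 h at 37C, then compound with Ro20-1724 for 30 min RT. cAMP by HTRF (cAMP-d2/anti-cAMP cryptate), 1 h RT, fluorescence read. 15 concentrations, triplicates.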

[14] = qHTS assay to identify small molecule HDAC inhibitors - cell viability counter screen (AID 1259365); note: series mostly up to about 92 µM; nearly all actives have a fitted effect of over 50% in size
How it was run: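 Wild-type HCT-116 cells were seeded at 1,500 per well, incubated overnight at 37 C, then exposed to compounds in DMSO for 2hr. Viability was read by CellTiter-Glo luminescence after 30min at room temperature.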

[15] = molecular target: Estrogen receptor beta (Homo sapiens) (UniProt Q92731); test: qHTS assay to identify small molecule agonists of the estrogen receptor beta (ER-beta) signaling pathway (AID 1259377; active = well fitted activation curve with a large enough effect in the signal ratio in the repeat runs, not every such curve was filed as active; the % refers to the signal ratio)
Chain of Estrogen receptor beta (Homo sapiens) (Q92731 whole entry, looked up): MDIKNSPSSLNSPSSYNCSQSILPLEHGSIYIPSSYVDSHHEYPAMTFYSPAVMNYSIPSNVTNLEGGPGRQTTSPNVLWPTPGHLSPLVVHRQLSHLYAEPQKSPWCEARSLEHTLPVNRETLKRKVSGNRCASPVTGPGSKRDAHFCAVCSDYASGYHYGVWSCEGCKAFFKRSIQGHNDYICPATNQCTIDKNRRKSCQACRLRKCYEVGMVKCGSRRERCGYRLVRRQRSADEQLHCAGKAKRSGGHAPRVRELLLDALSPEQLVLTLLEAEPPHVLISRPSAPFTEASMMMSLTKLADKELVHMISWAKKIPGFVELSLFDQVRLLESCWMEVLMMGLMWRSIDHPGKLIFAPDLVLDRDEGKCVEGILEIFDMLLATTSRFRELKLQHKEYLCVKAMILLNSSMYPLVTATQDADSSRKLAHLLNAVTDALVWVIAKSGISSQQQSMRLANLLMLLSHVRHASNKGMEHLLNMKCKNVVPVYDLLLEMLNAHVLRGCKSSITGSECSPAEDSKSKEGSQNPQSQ
How it was run: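 ER-beta-UAS-bla HEK293T (GripTite) cells carrying a UAS-driven beta-lactamase reporter, in medium with 2% charcoal-stripped FBS, were exposed to compounds for 16 hr at 37C; LiveBLAzer B/G FRET substrate was then added and fluorescence read after 2 hours at room temperature.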

[16] = molecular target: Estrogen receptor beta (Homo sapiens) (UniProt Q92731); test: qHTS assay to identify small molecule antagonists of the estrogen receptor beta (ER-beta) signaling pathway (AID 1259378; active = well fitted inhibition curve with a large enough effect in the signal ratio in the repeat runs, not every such curve was filed as active; the % refers to the signal ratio)
How it was run: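 ER-beta-UAS-bla HEK293T cells in 2% charcoal-stripped FBS medium treated with compound plus 1nM final 17-beta-estradiol for 16 hr at 37C. Beta-lactamase reporter read by FRET substrate fluorescence after 2 hours at room temperature.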

[17] = qHTS assay to identify small molecule agonists of the estrogen receptor beta (ER-beta) signaling pathway - cell viability counter screen (AID 1259380); note: nearly all actives have a fitted effect of over 30% in size; note: potency is the fitted concentration of half-maximal effect
How it was run: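 Luminescence read-out (CellTiter-Glo, 30 min, room temp) taken in the same wells as the beta-lactamase reporter assay; ER-beta-UAS-bla HEK293T cells exposed to DMSO-dissolved compounds for 16 hr at 37C in 2% charcoal-stripped FBS medium.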

[18] = qHTS assay to identify small molecule phospholipidosis (PLD) inducers (AID 1259344; active = well fitted curve in the direction sought with a large enough effect; an effect the other way counts as inactive or inconclusive)
How it was run: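 Image-based: LipidTOX Red pit count/intensity per well and per cell; HepG2, 24 h compound at 37 C, PFA fixation, Hoechst counterstain.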

**Q.** Which Potency [1] does the source give for `COC(=O)Cc1cccc2ccccc12` here?
**A.** inactive

**Q.** And the Potency [2]?
**A.** inactive

**Q.** What about the Potency [3] of the same compound?
**A.** inactive

**Q.** What about the Potency [4] of the same compound?
**A.** inactive

**Q.** And the Potency [5]?
**A.** inactive

**Q.** And the Potency [6]?
**A.** inactive

**Q.** What about the Potency [7] of the same compound?
**A.** inactive

**Q.** What about the Potency [8] of the same compound?
**A.** inactive

**Q.** And the Potency [9]?
**A.** inactive

**Q.** What about the Potency [10] of the same compound?
**A.** inactive

**Q.** And the Potency [11]?
**A.** inactive

**Q.** What about the Potency [12] of the same compound?
**A.** inactive

**Q.** What about the outcome [13] of the same compound?
**A.** inactive

**Q.** What does the source list for `CCCCCCCCCCCCCCCCCCCl`?
**A.** cytotoxicity increase [1]: 0.0897% [at 6.97 µM]; activity change, negative = cytotoxicity [2]: 5.01% [at 8.39 µM]; activity change, negative = inhibition [3]: -0.369% [at 8.39 µM]; activity change, negative = inhibition [4]: 2.06% [at 8.39 µM]; activity change, negative = cytotoxicity [14]: 1.46% [at 8.39 µM]; viability change, negative = cytotoxic [5]: 3.36% [at 8.39 µM]; viability change, negative = cytotoxic [6]: 0.635% [at 8.39 µM]; activity change [7]: 0.949% [at 8.39 µM, active compounds read high]; activity change, negative = inhibition [8]: -7.01% [at 8.39 µM]; activation [15]: -3.3% [at 8.39 µM]; activity, negative = inhibition [16]: 21.3% [at 8.39 µM]; activity change, negative = cytotoxicity [9]: 1.57% [at 8.39 µM]; activity change, negative = cytotoxicity [17]: 2.61% [at 8.39 µM]; activity change, negative = cytotoxicity [11]: -0.0396% [at 8.39 µM]; cAMP activity change [13]: -0.012% [at 8.39 µM]

**Q.** With `CC1=C(C)C(=O)C(C(CCCCCC(=O)O)c2ccccc2)=C(C)C1=O` (centres undefined) as the compound, how does the Potency [1] read?
**A.** inactive

**Q.** What about the Potency [2] of the same compound?
**A.** inactive

**Q.** And the Potency [3]?
**A.** inactive

**Q.** And the Potency [18]?
**A.** inactive

**Q.** And the Potency [4]?
**A.** inactive

**Q.** What about the outcome [14] of the same compound?
**A.** inactive

**Q.** What about the Potency [7] of the same compound?
**A.** inactive

**Q.** What about the Potency [8] of the same compound?
**A.** inactive

**Q.** And the Potency [15]?
**A.** inactive

**Q.** And the Potency [9]?
**A.** inactive

**Q.** What about the Potency [11] of the same compound?
**A.** inactive

**Q.** What about the Potency [12] of the same compound?
**A.** inactive

**Q.** With `CC(C)C/C=C(\C=O)c1ccccc1` as the compound, how does the Potency [1] read?
**A.** inactive

**Q.** What about the Potency [2] of the same compound?
**A.** inactive

**Q.** And the Potency [4]?
**A.** inactive

**Q.** And the Potency [7]?
**A.** inactive

**Q.** And the Potency [8]?
**A.** inactive

**Q.** And the Potency [9]?
**A.** inactive

**Q.** And the Potency [17]?
**A.** inactive

**Q.** What about the Potency [11] of the same compound?
**A.** inactive

**Q.** And the outcome [13]?
**A.** inactive

**Q.** Which results are given for `CC(C)C[C@H](NC(=O)[C@H](Cc1ccccc1)NC(=O)c1cnccn1)B(O)O`?
**A.** Potency [1]: inactive; Potency [2]: 266 nM (active); Potency [3]: 59.6 nM (active); Potency [18]: inactive; Potency [4]: inactive; outcome [14]: inactive; Potency [5]: 1060 nM (active); Potency [6]: 5310 nM (active); Potency [7]: inactive; Potency [8]: inactive; Potency [9]: 47.3 nM (active); Potency [17]: 4220 nM (active); Potency [12]: inactive; outcome [13]: inactive

**Q.** Which Potency [1] does the source give for `CCCCCCC/C=C/C=O` here?
**A.** inactive

**Q.** What about the Potency [2] of the same compound?
**A.** inactive

**Q.** What about the Potency [3] of the same compound?
**A.** inactive

**Q.** And the Potency [4]?
**A.** inactive

**Q.** What about the outcome [14] of the same compound?
**A.** inactive

**Q.** And the Potency [5]?
**A.** inactive

**Q.** What about the Potency [6] of the same compound?
**A.** inactive

**Q.** What about the Potency [7] of the same compound?
**A.** inactive

**Q.** What about the Potency [9] of the same compound?
**A.** inactive

**Q.** What about the Potency [17] of the same compound?
**A.** inactive

**Q.** What about the Potency [11] of the same compound?
**A.** inactive

**Q.** What about the Potency [12] of the same compound?
**A.** inactive

**Q.** What about the outcome [13] of the same compound?
**A.** inactive

**Q.** For `O=C(OCCCCCOC(=O)c1ccccc1)c1ccccc1`, which Potency [1] is on record?
**A.** inactive

**Q.** And the Potency [2]?
**A.** inactive

**Q.** What about the Potency [3] of the same compound?
**A.** inactive

**Q.** What about the Potency [4] of the same compound?
**A.** inactive

**Q.** What about the outcome [14] of the same compound?
**A.** inactive

**Q.** What about the Potency [5] of the same compound?
**A.** inactive

**Q.** What about the Potency [6] of the same compound?
**A.** inactive

**Q.** And the Potency [7]?
**A.** inactive

**Q.** And the Potency [8]?
**A.** inactive

**Q.** And the Potency [9]?
**A.** inactive

**Q.** And the Potency [17]?
**A.** inactive

**Q.** And the Potency [11]?
**A.** inactive

**Q.** And the outcome [13]?
**A.** inactive
